# Measurements reported in PubChem BioAssay AID2289 (National Center for Advancing Translational Sciences (NCATS), 2010).
# The campaign covered roughly 340,000 compounds. About 3,300 (0.97%) were called active. Another 9% or so got no clear call; they are omitted. Calls follow the shape of the dose curve; as a rule, active = well fitted inhibition curve with a large enough effect; inconclusive = small, poorly fitted or top-dose-only effect, or effect the other way; inactive = flat fitted curve, though single readings scatter. The list shows a part of the results.
# Experiment: qHTS Assay for Modulators of miRNAs and/or Inhibitors of miR-21; also: nearly all actives have a fitted effect of over 55% in size
# Details: HeLa miR-21-FLuc reporter, luciferase luminescence, 48 h; actives lower the signal
# Text: MLSCN Grant: 1 R21 NS059478-01 Assay Provider: Qihong Huang, The Wistar Institute NCGC Assay Overview: MicroRNAs (miRNAs) are endogenously encoded small (~20-25 nucleotides), nonprotein-coding RNAs that are involved in post-transcriptional repression of target messenger RNAs (mRNAs) (Le and Hannon, 2004). Estimated to be involved in the regulation of 30% of all protein-coding mRNAs (Filipowicz et al., 2008), miRNAs play a significant role in many biological processes including cellular differentiation and tissue development (Ghildiyal and Zamore, 2009).
# NCGC Assay Protocol Summary: Reagents: HeLa cells stably expressing firefly luciferase (FLuc) under the control of a CMV promoter (upstream) and a miR-21 binding sequence directly downstream of the gene. These cells endogenously express miR-21. Control compounds used were compound C3 (provided by collaborator), N6-phenyladenosine (MP Biomedicals, 0215379625), and DMSO. Assay Summary: 6uL of HeLa miR-21-FLuc cells in assay buffer (DMEM, Invitrogen #21063-029; 10% FBS, HyClone #SH30071.03) were dispensed at 2000cells/well (3.3 x 10^5 cells/mL) into Greiner solid-white TC-treated 1536-well plates using a Multidrop Combi (Thermo Fisher Scientific). Plates were incubated for one hour at 37 degree Celsius, 95% humidity, 5% CO2. These assay plates were then treated with 23nL of compound or DMSO using a Kalypsys pin tool, which allows for delivery of a 24-point titration of each compound to the assay plate, with a final compound concentration ranging from approximately 40uM to 5pM. Assay plates were then incubated for 48 hours. After incubation, plates were allowed to come to RT for one hour prior to delivery of 3uL of 3X luciferase detection reagent. After a 15 minute incubation to allow for cell lysis, luciferase activity was measured using a ViewLux CCD imager (PerkinElmer), with an average exposure time of 2-12 seconds. Keywords: NIH Roadmap, MLPCN, MLSMR, qHTS, miR-21, microRNA, firefly luciferase, FLuc.
# Potency is read from the fitted curve at half-maximal effect.
row,Compound,Potency
1,Clc1ccc(-c2nnc(N3CCOCC3)o2)cc1,18.5 µM (active)
2,COc1ccccc1C(=O)NC(=O)Nc1cccc(Cl)c1,0.736 µM (active)
3,Cc1ncc(CO)c(/C=N/N=C/c2ccccc2O)c1O,13.1 µM (active)
4,CCCCn1cnc2c(oc3ccccc32)c1=O,13.1 µM (active)
5,Cc1ccc(-c2nc3ccccc3nc2NN)cc1,1.17 µM (active)
6,O=C(COc1ccccc1Cl)NC(=O)NC1CCCC1,8.26 µM (active)
7,O=c1cc(-c2ccc(O)cc2)oc2ccccc12,7.36 µM (active)
8,Cc1nnc(SCc2cccc3ccccc23)s1,14.7 µM (active)
9,Cc1nc2ccccc2c(=O)n1/N=C/c1ccccc1Cl,6.56 µM (active)
10,CCCCOC(=O)Nc1ccc(N2CCOCC2)cc1,7.36 µM (active)
11,CN1CCc2c(sc(/N=C/c3cc(Cl)ccc3O)c2C#N)C1,6.56 µM (active)
12,COc1ccc2ccccc2c1/C=N/Nc1cccc(C(=O)O)c1,6.56 µM (active)
13,CN(C)c1ccc(N=Nc2cccc3ccoc23)cc1,0.826 µM (active)
14,CC1CCc2c(C(=O)NCc3ccccn3)csc2C1 (stereo not drawn),11.7 µM (active)
15,CCc1c(C)c2ccc(O)c(CN3CCN(c4ccccc4)CC3)c2oc1=O,6.56 µM (active)
16,O=C(COc1ccc(Cl)cc1Cl)c1ccc[nH]1,10.4 µM (active)
17,COc1ccccc1CC(=O)NCc1csc(-c2cccs2)n1,6.56 µM (active)
18,O=C1OC(c2ccccc2)=N/C1=C\N1CCCCC1,8.26 µM (active)
19,Cc1c(C)n(CCc2ccccc2)c2ncnc(NCCO)c12,4.14 µM (active)
20,CCc1cc2c(SCC(=O)c3ccccc3)ncnc2s1,8.26 µM (active)
21,Cc1nc2c(-c3ccccc3)c(C)nn2c(N)c1-c1ccccc1,1.85 µM (active)
22,COc1cc(C2NC(=O)c3c(sc4c3CCN(C)C4)N2)ccc1OC(=O)c1ccccc1 (stereo not drawn),13.1 µM (active)
23,Clc1ccc2c(c1)[C@H]1OCC[C@H]1[C@@H](c1ccco1)N2,5.85 µM (active)

row,Compound,Potency
1,COc1cc(C)ccc1OCCCOc1ccccc1Cl,6.56 µM (active)
2,COc1ccc(-c2csc(N3C(=O)CNC3=S)n2)cc1,0.0585 µM (active)
3,COc1cc(/C=C/c2nc3ccccc3s2)cc(OC)c1O,13.1 µM (active)
4,BrC(=C\c1ccccc1)/C=N/Nc1nc2ccccc2[nH]1,16.5 µM (active)
5,Cc1ccc(Cl)c(OCC(=O)N2CCc3ccccc3C2)c1,14.7 µM (active)
6,O=C(NC1CCCC1)c1cc(-c2ccc(F)cc2)on1,1.85 µM (active)
7,COC(=O)c1c(-c2cccs2)csc1NC(=O)c1cccc(Cl)c1,0.656 µM (active)
8,CCn1cnc2cc(NCc3ccc(Br)cc3)ccc21,3.29 µM (active)
9,O=C(Cc1cccs1)NCc1cc(Cl)cc(Cl)c1,14.7 µM (active)
10,O=C(Nc1ccc(CN2CCCCC2)cc1)Nc1ccccc1Cl,16.5 µM (active)
11,O=C(CSc1nnc(C2CCCCC2)o1)Nc1ccccc1Cl,7.36 µM (active)
12,Clc1ccc(-n2ncc3c(N4CCCC4)ncnc32)cc1,0.0656 µM (active)
13,COCc1ccc(C(=O)N(C)CC2CCCN(CCc3ccc(OC)cc3)C2)o1 (stereo not drawn),11.7 µM (active)
14,Nc1ccc(O)c2c(=O)cc(-c3ccccc3Cl)oc12,3.29 µM (active)
15,Cc1ccc2cc(/C=N/Nc3ccc(C(=O)O)cc3)c(Cl)nc2c1,2.07 µM (active)
16,Cc1ccc(N/C=C2/Sc3ccccc3NC2=O)cc1,4.14 µM (active)
17,Cc1ccc2nc3sc(C(=O)NCc4ccco4)c(N)c3cc2c1,0.521 µM (active)
18,O=C(Nc1ccc(N=Nc2ccccc2)cc1)c1ccccc1Cl,1.04 µM (active)
19,CCN1CCN(c2ncnc3c2cnn3-c2ccc(C)c(C)c2)CC1,1.65 µM (active)
20,CCN(CC)C(=O)c1ccc(-c2cccs2)s1,6.56 µM (active)
21,COc1ccccc1C(=O)N=c1sc2c(C)ccc(OC)c2n1C,3.69 µM (active)
22,O=C(COc1ccc(F)cc1Br)N1CCc2ccccc21,1.26 µM (active)
23,CC1CC1c1ccc(/C=C(\C#N)C(=O)Nc2ccccc2Cl)o1 (stereo not drawn),14.7 µM (active)

row,Compound,Potency
1,COc1cc2cc(C#N)c(SCC(=O)N3CCOCC3)nc2cc1OC,11.7 µM (active)
2,COc1ccc(C2=NN(S(C)(=O)=O)C(c3cccs3)C2)cc1OC (stereo not drawn),7.36 µM (active)
3,Clc1ccc(/C=N/Nc2ncnc3nc[nH]c23)cc1,1.65 µM (active)
4,Cc1ccccc1OCC(=O)N1CCCc2ccccc21,14.7 µM (active)
5,Cc1ccc(COc2ccc(-c3nnco3)cc2)cc1,4.14 µM (active)
6,CCOc1ccc(-c2cn3ccccc3n2)cc1[N+](=O)[O-],2.93 µM (active)
7,c1csc(-c2nn3c(C4COc5ccccc5O4)nnc3s2)c1 (stereo not drawn),16.5 µM (active)
8,O=C(Oc1ccc2c(c1)OCO2)c1ccc(F)cc1Cl,16.5 µM (active)
9,Cc1ccc2nc(CNC(=O)c3ccccc3)[nH]c2c1,6.56 µM (active)
10,COc1cc(SC)ccc1C(=O)Nc1ccc2ncccc2c1,0.369 µM (active)
11,O=C(O)c1ccccc1N/N=C/c1cc(Br)cc(Br)c1O,2.07 µM (active)
12,Cc1cc(C)c(C#N)c(SCC(=O)Nc2ccc3c(c2)OCO3)n1,3.29 µM (active)
13,Cc1ccccc1-c1nc(Cc2ccccc2)no1,14.7 µM (active)
14,CCN(/C=N/c1sc2c(c1C#N)CCCCC2)CC,3.69 µM (active)
15,Cc1ccc(COc2ccc3c(c2)OCO3)cc1,3.69 µM (active)
16,COc1cc(C)ccc1OCCCOc1ccccc1Br,14.7 µM (active)
17,O=C(NC1CCCCC1)c1ccc(-c2ccccc2[N+](=O)[O-])o1,1.17 µM (active)
18,Cc1ccc(OCCn2c(=O)n(C)c3ccccc32)cc1,7.36 µM (active)
19,NS(=O)(=O)c1ccc(N/N=C/C=C/c2ccccc2[N+](=O)[O-])cc1,3.29 µM (active)
20,COc1ccc(-c2coc3cc(O)ccc3c2=O)cc1OC,13.1 µM (active)
21,Cc1ccc(CNc2ccc3c(c2)ncn3C)cc1,3.29 µM (active)
22,CCn1c(O)c(N=Nc2ccc3ccccc3n2)c2ccccc21,1.04 µM (active)
